From PubChem BioAssay (NCI)
About 79,000 compounds went through this panel and 15% of them were active in at least one assay; those are over-represented in the sample as a whole. The source made the active and inactive calls. Rule as the data show it: active = growth inhibition above about 70%; inactive = the rest.

Tests used:
[1] = NCI Yeast Anticancer Drug Screen. Data for the rad52 strain (AID 147);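 also: 0% = growth of vehicle-treated control cultures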; conditions: S. cerevisiae rad52 mutant growth inhibition, stronger effect = higher value
Summary of the method: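 Measured: yeast growth inhibition. System: strain with a defined DNA damage repair alteration. Reference: vehicle-treated control cultures.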

[2] = NCI Yeast Anticancer Drug Screen. Data for the wt1 strain (AID 149);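 also: 0% = growth of vehicle-treated wt1 cultures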; conditions: S. cerevisiae wt1 strain (SPY 50644) growth inhibition, stronger effect = higher value
Summary of the method: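 Growth inhibition read against vehicle controls after compound exposure of the wt1 yeast strain.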

[3] = NCI Yeast Anticancer Drug Screen. Data for the rad50EPP+ strain (AID 151);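 also: 0% = growth of vehicle-treated control cultures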; conditions: S. cerevisiae rad50 mutant strain, stronger effect = higher value
Summary of the method: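 One strain with a rad50 alteration (rad50EPP+) was compound-treated, its growth then compared to that of vehicle controls.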

[4] = NCI Yeast Anticancer Drug Screen. Data for the mgt1 strain (AID 153); conditions: S. cerevisiae mgt1 mutant growth inhibition, stronger effect = higher value
Summary of the method: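 After exposure of the mgt1 yeast mutant to compound, growth was measured and reported as inhibition compared with vehicle controls.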

[5] = NCI Yeast Anticancer Drug Screen. Data for the rad50 strain (AID 155);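 also: 0% = growth of vehicle-only cultures of the same strain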; conditions: S. cerevisiae rad50 strain growth inhibition, stronger effect = higher value
Summary of the method: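 Readout: growth inhibition relative to vehicle-treated cultures. Compound exposure was carried out in a genetically defined yeast strain deficient in DNA damage repair.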

[6] = NCI Yeast Anticancer Drug Screen. Data for the mec2-1 strain (AID 157); conditions: S. cerevisiae mec2-1 strain, stronger effect = higher value
Summary of the method: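 Test agents were screened against the mec2-1 yeast strain, with defined DNA repair or cell cycle alteration. Growth was scored as inhibition against vehicle-only controls.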

[7] = NCI Yeast Anticancer Drug Screen. Data for the rad14 strain (AID 159);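 also: 0% = growth of vehicle-treated control cultures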; conditions: S. cerevisiae rad14 strain growth inhibition, stronger effect = higher value
Summary of the method: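 Growth inhibition vs vehicle controls; genetically altered yeast strain (DNA damage repair defect) treated with test compounds.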

[8] = NCI Yeast Anticancer Drug Screen. Data for the sgs1 mgt1 strain (AID 161);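 also: 0% = growth of cultures given vehicle only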; conditions: S. cerevisiae sgs1 mgt1 strain, stronger effect = higher value
Summary of the method: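 Test agents were incubated with a DNA-repair-mutant yeast strain. Growth was then read and compared against vehicle-treated controls.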

[9] = NCI Yeast Anticancer Drug Screen. Data for the CLN2oe strain (AID 163);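 also: 0% = growth of vehicle-only control cultures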; conditions: S. cerevisiae CLN2oe strain, stronger effect = higher value
Summary of the method: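 Here, growth inhibition in a cell-cycle-altered yeast strain after compound exposure was quantified against vehicle control growth.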

[10] = NCI Yeast Anticancer Drug Screen. Data for the cln2 rad14 strain (AID 165);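 also: 0% = growth equal to vehicle treated cultures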; conditions: S. cerevisiae cln2 rad14 strain, stronger effect = higher value
Summary of the method: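 Growth of compound-exposed yeast (cln2 rad14 genotype) measured and expressed as inhibition relative to vehicle.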

[11] = NCI Yeast Anticancer Drug Screen. Data for the bub3 strain (AID 167); conditions: S. cerevisiae bub3 mutant strain, stronger effect = higher value
Summary of the method: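 Readout: yeast growth inhibition, expressed relative to vehicle-only wells. The test organism is a mutant strain from a panel with lesions in DNA repair or checkpoint genes.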

[12] = NCI Yeast Anticancer Drug Screen. Data for the wt2 strain (AID 169);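 also: 0% = growth of vehicle-treated yeast cultures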; conditions: S. cerevisiae wt2 strain growth inhibition, stronger effect = higher value
Summary of the method: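 Genetically defined yeast strains from a DNA-repair/cell-cycle panel were used. Compound-exposed yeast growth was measured, and the inhibition was calculated relative to vehicle treatment.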

[13] = NCI Yeast Anticancer Drug Screen. Data for the mlh1 strain (AID 171);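 also: 0% = growth of vehicle-treated control cultures of the same strain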; conditions: S. cerevisiae mlh1 strain growth inhibition, stronger effect = higher value
Summary of the method: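 Here the genetically defined yeast mutant is grown with each compound, and the extent to which its growth falls below that of vehicle-exposed cells is reported.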

[14] = NCI Yeast Anticancer Drug Screen. Data for the sgs1 strain (AID 173);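 also: 0% = growth of vehicle-only control cultures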; conditions: S. cerevisiae sgs1 mutant, stronger effect = higher value
Summary of the method: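 Relative growth inhibition, referenced to vehicle, was determined in a yeast strain with a defined alteration affecting DNA damage repair or cell cycle control after compound exposure.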

[15] = NCI Yeast Anticancer Drug Screen. Data for the mlh1 rad18 strain (AID 175); conditions: S. cerevisiae mlh1 rad18 strain growth inhibition, stronger effect = higher value
Summary of the method: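 In this whole-cell yeast screen, a strain with altered DNA damage repair is challenged with compound, and its growth is measured against matched vehicle-treated controls.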

[16] = NCI Yeast Anticancer Drug Screen. Data for the rad18 strain (AID 177); conditions: S. cerevisiae rad18 mutant growth inhibition, stronger effect = higher value
Summary of the method: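 Screen uses a yeast strain with a defined lesion in DNA damage repair; compound effect is read as loss of growth compared to untreated vehicle cultures.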

[17] = at 5.0 µM (retest, dose inferred, filed as 0.5)
[18] = at 50.0 µM (retest, dose inferred, filed as 5.0)

Measured: growth inhibition

O=[N+]([O-])c1cccc2nccc(NCCCO)c12
inactive: [1]; at 1.2 µM 18% | [1]; at 3.7 µM 2% | [1]; at 11.0 µM 11% | [1]; at 33.0 µM 40% | [2]; at 1.2 µM 1% | [2]; at 3.7 µM 0% | [2]; at 11.0 µM 5% | [2]; at 33.0 µM 10% | [2]; at 100.0 µM 16% | [3]; at 1.2 µM 14% | [3]; at 3.7 µM 13% | [3]; at 11.0 µM 20% | [3]; at 33.0 µM 27% | [3]; at 100.0 µM 46% | [4]; at 1.2 µM -24% | [4]; at 3.7 µM -9% | [4]; at 11.0 µM -12% | [4]; at 33.0 µM 5% | [4]; at 100.0 µM 26% | [5]; at 1.2 µM -17% | [5]; at 3.7 µM 3% | [5]; [17] 32% | [5]; at 11.0 µM 11% | [5]; at 33.0 µM 40% | [5]; at 50.0 µM 46.3% | [6]; at 1.2 µM -20% | [6]; at 3.7 µM -12% | [6]; [17] 13% | [6]; at 11.0 µM -3% | [6]; at 33.0 µM 23% | [6]; [18] 52% | [6]; at 50.0 µM 57.7% | [6]; at 100.0 µM 68% | [7]; at 1.2 µM -9% | [7]; at 3.7 µM 4% | [7]; at 11.0 µM 34% | [8]; [17] 51% | [9]; at 1.2 µM 11% | [9]; at 3.7 µM 5% | [9]; at 11.0 µM 4% | [9]; at 33.0 µM 2% | [9]; at 100.0 µM 14% | [10]; [17] 15% | [10]; at 50.0 µM 57.9% | [11]; at 1.2 µM -12% | [11]; at 3.7 µM -13% | [11]; [17] 4% | [11]; at 11.0 µM -14% | [11]; at 33.0 µM -18% | [11]; [18] -43% | [11]; at 50.0 µM 10.1% | [11]; at 100.0 µM -9% | [12]; at 1.2 µM -27% | [12]; at 3.7 µM -26% | [12]; at 11.0 µM -19% | [12]; at 33.0 µM -22% | [12]; at 100.0 µM 6% | [13]; at 1.2 µM -26% | [13]; at 3.7 µM -7% | [13]; at 11.0 µM -3% | [13]; at 33.0 µM 5% | [13]; at 100.0 µM 30% | [14]; at 1.2 µM 8% | [14]; at 3.7 µM 38% | [14]; at 11.0 µM 62% | [15]; [17] 24% | [15]; at 50.0 µM 32.9% | [16]; at 1.2 µM 46%
active: [1]; at 100.0 µM 70% | [5]; [18] 79% | [5]; at 100.0 µM 70% | [7]; at 33.0 µM 75% | [7]; at 100.0 µM 91% | [8]; [18] 85% | [8]; at 50.0 µM 73.8% | [10]; [18] 91% | [14]; at 33.0 µM 79% | [14]; at 100.0 µM 86% | [15]; [18] 91% | [16]; at 3.7 µM 79% | [16]; at 11.0 µM 88% | [16]; at 33.0 µM 93% | [16]; at 100.0 µM 94%

Clc1cccc(C(Nc2nncs2)Nc2nncs2)c1Cl
inactive: [1]; at 1.2 µM -1% | [1]; at 3.7 µM 2% | [1]; at 11.0 µM 9% | [1]; at 33.0 µM 28% | [2]; at 1.2 µM -2% | [2]; at 3.7 µM -1% | [2]; at 11.0 µM 0% | [2]; at 33.0 µM 11% | [2]; at 100.0 µM 34% | [3]; at 1.2 µM -1% | [3]; at 3.7 µM 4% | [3]; at 11.0 µM 14% | [3]; at 33.0 µM 47% | [4]; at 1.2 µM 0% | [4]; at 3.7 µM 0% | [4]; at 11.0 µM 0% | [4]; at 33.0 µM 12% | [4]; at 100.0 µM 49% | [5]; at 1.2 µM 4% | [5]; at 3.7 µM 48% | [5]; [17] 0% | [5]; at 11.0 µM 22% | [5]; at 33.0 µM 42% | [5]; [18] 37% | [5]; at 50.0 µM 51.1% | [6]; at 1.2 µM -1% | [6]; at 3.7 µM 4% | [6]; [17] 1% | [6]; at 11.0 µM 7% | [6]; at 33.0 µM 19% | [6]; [18] 29% | [6]; at 50.0 µM 20.7% | [6]; at 100.0 µM 51% | [7]; at 1.2 µM -2% | [7]; at 3.7 µM -2% | [7]; at 11.0 µM 2% | [7]; at 33.0 µM 19% | [8]; [17] 1% | [8]; [18] 50% | [8]; at 50.0 µM 66.5% | [9]; at 1.2 µM -1% | [9]; at 3.7 µM -2% | [9]; at 11.0 µM -1% | [9]; at 33.0 µM 9% | [9]; at 100.0 µM 34% | [10]; [17] -3% | [10]; [18] 25% | [10]; at 50.0 µM -2.6% | [11]; at 1.2 µM 0% | [11]; at 3.7 µM 0% | [11]; [17] -6% | [11]; at 11.0 µM 0% | [11]; at 33.0 µM 12% | [11]; [18] 14% | [11]; at 50.0 µM -20.6%
active: [1]; at 100.0 µM 70% | [3]; at 100.0 µM 92% | [5]; at 100.0 µM 83% | [7]; at 100.0 µM 71% | [11]; at 100.0 µM 77%
